From PubChem BioAssay

The molecules below were run against Voltage-gated potassium channel subunit beta-2 (Rattus norvegicus) (UniProt P62483) (assay: enhancers of rat Kvbeta2 NADPH turnover – biochemical, NADPH fluorescence, primary screen (AID 623;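 also: fluorescence intensity change per second fitted from 20 to 320 s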)). Settings: Recombinant KvBeta, NADPH fluorescence decrease slope, 10 min; at 10 µM; active compounds read low;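 active = NADPH fluorescence slope more negative than the mean of all samples by about 3 SD, 99.7% confidence; inactive = the rest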.
Chain of Voltage-gated potassium channel subunit beta-2 (Rattus norvegicus) (P62483 whole entry, looked up): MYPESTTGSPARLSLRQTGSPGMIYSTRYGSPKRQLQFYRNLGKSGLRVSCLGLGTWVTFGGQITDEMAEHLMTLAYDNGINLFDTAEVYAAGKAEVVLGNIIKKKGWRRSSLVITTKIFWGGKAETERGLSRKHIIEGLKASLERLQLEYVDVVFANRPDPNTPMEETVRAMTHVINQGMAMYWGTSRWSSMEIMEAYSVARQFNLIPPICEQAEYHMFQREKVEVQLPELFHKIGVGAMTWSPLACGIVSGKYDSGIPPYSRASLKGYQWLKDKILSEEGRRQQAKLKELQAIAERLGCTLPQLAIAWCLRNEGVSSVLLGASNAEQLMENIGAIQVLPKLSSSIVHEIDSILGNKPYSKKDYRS

NADPH fluorescence slope, inactive:
CCOc1cccc(-c2nnc3n2N=C(c2cc(OC)ccc2OC)CS3)c1 -2.7e-06, COc1ccc2ccccc2c1CN1CCCC(CO)C1 (stereo not given) -8.2e-05, Cc1cc(NC(c2cccnc2)c2c(C)[nH]c3ccccc23)no1 (stereo not given) -4.4e-05, CC(NC(=O)c1ccc2c(c1)OCO2)C(c1cccs1)N1CCOCC1 (stereo not given) 2.3e-05, COCCn1nnnc1C(c1cc2ccc(OC)cc2[nH]c1=O)N1CCc2ccccc2C1 (stereo not given) -1.3e-05, O=C1c2ccccc2C(=O)N1CCN1CCCCC1 -5e-05, COc1ccc(S(=O)(=O)Cc2ccc(C(=O)N3CCN(c4ccccc4)CC3)o2)cc1 -4.3e-05, Cc1ccccc1C(=O)NC1CCN(Cc2nnnn2Cc2ccccc2)CC1 -4.3e-05, O=C(O)Cn1cc(C(=O)c2ccco2)c2ccccc21 -1.2e-05, CCOc1ccc2oc(-c3ccccc3)c(C(=O)N3CCN(CCO)CC3)c2c1 1.9e-05, O=C(NC1CCCCC1)N(Cc1ccc(F)cc1)Cc1nc2ccccc2c(=O)[nH]1 3.6e-06, O=C(NC1CCCCCC1)C1CCCN(S(=O)(=O)c2cccs2)C1 (stereo not given) -6.4e-05, Cc1cc(C(=O)Nc2sc3c(c2C#N)CCCCC3)cs1 -1.2e-05, CC(=O)Nc1ccc(S(=O)(=O)N(C2=NCC(C)S2)c2ccccc2)cc1 (stereo not given) -1.6e-05, CC(=O)N1CCN(S(=O)(=O)c2ccc(S(=O)(=O)NC3CC3)cc2)CC1 -2.2e-05, CN(C)S(=O)(=O)N1CCN(c2cccc(Cl)c2)CC1 7.3e-06, CCCC(=O)Nc1cc(-c2nnc(OC)c3ccccc23)ccc1N1CCOCC1 -3.3e-06, CCOc1ccccc1-n1c(SCC(=O)NCc2ccco2)nnc1-c1ccncc1 3.6e-05, CC(C)c1ccc(C(O)c2cnc(C(C)C)n2C)cc1 (stereo not given) -3.1e-05, Cc1cccc(N2CCN(Cc3c(C)n(C)n(-c4ccccc4)c3=O)CC2)c1C 5.9e-05, Cc1ccc2c(c1)sc1ncc(NC(=O)c3ccccc3)c(=O)n12 6.2e-06, COc1ccc(CCNc2oc(-c3ccccc3OC)nc2C#N)cc1 2.3e-05, N#CCCN(Cc1cccnc1)C(=O)Nc1ccc(Cl)c(Cl)c1 5.4e-05, CC(=O)N1CCc2cc(S(=O)(=O)CCC(=O)Nc3cccc(F)c3)ccc21 -4e-05, CC(=O)NCc1cccc(CNC(C)=O)n1 -2.5e-05, CCOc1ccccc1-n1nnnc1SCC(=O)Nc1cc2oc3ccccc3c2cc1OC 2.4e-05, CC(=O)Nc1ccccc1OCc1nnc(-c2cccs2)o1 2e-06, O=C1c2ccccc2C(Nc2ccc(F)cc2F)N1CCN1CCOCC1 (stereo not given) -3.1e-05, CNc1ccc(C(O)(C(F)(F)F)C(F)(F)F)cc1C(O)(C(F)(F)F)C(F)(F)F -4.4e-05, Cc1nnc(SC(=O)N2c3ccccc3Sc3ccccc32)s1 -1.7e-05, C=CCn1c(=O)c2ccccc2n2c(SC(C)C(=O)Nc3nc(-c4ccccc4)cs3)nnc12 (stereo not given) -2.2e-05, CC(=O)Nc1cc(NC(C)=O)cc(C(=O)OCC(=O)N2CC(C)OC(C)C2)c1 (stereo not given) -4.8e-05, COc1ccc(C2CC(c3ccc(C)cc3)Nc3ncnn32)cc1 (stereo not given) -2.3e-05, O=C(Nc1ccc2c(c1)OCCO2)NC1CCCCC1 -1.2e-05, CCc1cccc(NC(=O)Cn2cc3c(n2)CCCC3)c1 -2.1e-05, N#Cc1cnn(Cc2ccc(Cl)cc2)c1N -5.6e-05, O=C(NCCCNC1CCCCC1)c1ccc(/C=N/O)nc1 -1.9e-05, CCCCOc1ccc(-c2ncc(C(=O)OCC)c(N)n2)cc1 -4.6e-05, CCOP(=O)(c1ccc(N(C)C)cc1)C(O)c1c(Cl)cccc1Cl (stereo not given) -3.5e-05, Cc1c(NC(=O)c2nn(C)c(=O)c3ccccc23)c(=O)n(-c2ccccc2)n1C -1.3e-05
